# The full list was thinned out, with hits kept by preference.
# p53ts 39C kill – p53ts cell cytotoxicity, nonpermissive temperature. H1299-p53A138V viability at 39C, ATP luminescence, 24 h. Potency, µM (doses to about 46.1 µM), actives largely listed as cytotoxic. 130,000 compounds, 1.5% hits; also: nearly all actives have a fitted effect of over 55% in size
# IkB sig inh – suppresses IkB signaling in ABC-DLBCL reporter cells; ABC-DLBCL IkBa-CBG/CBR dual luciferase ratio, 4 h; response scale: scaled: untreated 0%, proteasome inhibitor 100%; Potency, µM (top dose mostly 57.1 µM); 110,000 compounds, 0.04% hits; AID 445; active = well fitted curve in the direction sought with a large enough effect in the signal ratio, not every such curve was filed as active; inconclusive = small, poorly fitted or top-dose-only effect, or a change in a side signal; the % refers to the signal ratio;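 also: the direction sought is a rising ratio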
#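 Curves were fitted separately to fusion (green), unfused (red) and ratio luminescence, then classed by r2, magnitude and activity. Cells: OCI-Ly3, 4 h compound plus doxycycline at 37C; 10 uM MG-132 defined full response.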
# IMPase inh – membrane-permeable compound that blocks inositol monophosphatase; P97697; CHO-M1 cells, IP1 accumulation, HTRF TR-FRET ratio; inhibition (IP1 accumulation), % at 46.1 µM; 120,000 tested, under 10 active; AID 901; active = well fitted curve in the direction sought with a large enough effect in the signal ratio, not every such curve was filed as active; inconclusive = small, poorly fitted or top-dose-only effect, or a change in a side signal; inactive = no such curve, though single readings can be large or run the other way; the % refers to the signal ratio;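 also: cells stimulated with carbachol in lithium chloride buffer; higher means more IMPase inhibition seen as more IP1 and lower FRET ratio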
#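 CHO-M1, 2000 cells/well, cultured 16–30 h; cpd up to 46 uM; carbachol (50 uM solution, stimulation buffer w/ 50 mM LiCl, pH 7.4), 30 min 37C; IP-One TR-FRET, 10 min RT; Ex 320/Em 665, 620; Hill-fit AC50.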
# Imprint erasure – genomic imprint erasure induction; mouse ES Peg3-LacZ reporter, beta-gal luminescence, 40 h; Potency, µM (series often up to 60.7 µM), hits mostly activators; 110,000 compounds, 0.02% hits; AID 1948
#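 Imprint erasure is scored as LacZ activity from the silenced maternal Peg3 allele in feeder-free female ES cells cultured 40 h with LIF. Luminescence is normalized to in-plate negative controls and fitted to the Hill equation.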
# Luciferase inh – inhibitors of firefly luciferase. purified firefly luciferase, luminescence, 8 min. Potency, µM (titrated, usually from 57.1 µM), usual class: inhibitors. 72,000 compounds, 2.2% hits; also: nearly all actives have a fitted effect of over 40% in size
# Target sequence (P08659 whole entry, looked up): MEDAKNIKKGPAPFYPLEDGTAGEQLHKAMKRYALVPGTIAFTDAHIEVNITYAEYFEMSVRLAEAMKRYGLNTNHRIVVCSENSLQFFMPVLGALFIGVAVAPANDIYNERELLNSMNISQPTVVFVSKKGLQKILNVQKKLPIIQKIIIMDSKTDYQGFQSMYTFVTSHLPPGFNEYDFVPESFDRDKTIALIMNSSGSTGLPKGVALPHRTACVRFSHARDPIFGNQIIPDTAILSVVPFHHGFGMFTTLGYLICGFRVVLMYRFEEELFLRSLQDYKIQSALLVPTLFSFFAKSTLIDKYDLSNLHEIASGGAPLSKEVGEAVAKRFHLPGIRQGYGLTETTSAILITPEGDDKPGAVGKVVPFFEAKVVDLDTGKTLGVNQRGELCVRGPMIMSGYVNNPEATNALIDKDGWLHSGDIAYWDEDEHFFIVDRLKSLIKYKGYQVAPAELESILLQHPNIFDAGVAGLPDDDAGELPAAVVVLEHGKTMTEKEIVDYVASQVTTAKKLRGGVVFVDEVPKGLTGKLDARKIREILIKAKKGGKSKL
#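 qHTS concentration-response profiling: light output of P. pyralis luciferase with luciferin and 10 uM ATP, imidazole buffer pH 7.2. Read by luminescence after 8-min room-temperature incubation.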
# p53ts 32C tox – kills p53ts cells at the permissive temperature; H1299-p53A138V at 32C, ATP luminescence viability, 24 h; Potency, µM (top dose mostly 46.1 µM), hits mostly cytotoxic; 130,000 compounds, 0.93% hits; also: nearly all actives have a fitted effect of over 55% in size
#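 H1299-p53 A138V cells (temperature-sensitive p53) exposed 24 h to up to 46 uM compound at 32C, where p53 is wild-type in conformation. Viability read as ATP luminescence and normalised to DMSO and 100 uM tamoxifen. AC50 fitted with the Hill equation.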
# Numbers stand for hits; n = inactive; u = inconclusive; x = no result given; [ ] = another dose, or the depositor's remark. Unless noted, calls follow the shape of the dose curve; as a rule, active = well fitted curve in the direction sought with a large enough effect; inconclusive = small, poorly fitted or top-dose-only effect, or another doubt; inactive = no such curve, though single readings can be large; an effect the other way counts as inactive or inconclusive.
SMILES,p53ts 39C kill,IkB sig inh,IMPase inh,Imprint erasure,Luciferase inh,p53ts 32C tox
Cc1cc(S(=O)(=O)Nc2ccccc2C(=O)O)ccc1F,n,x,x,x,x,n
Cc1ccccc1OC1C=CC(C#Cc2ccc(Br)cc2)OC1CO (stereo unspecified),n[9.22 µM],x,x,x,x,n[9.22 µM]
COc1ccccc1N1CCN(Cc2nc(-c3cc(OC)c(OC)c(OC)c3)no2)CC1,n,u,x,n[10.9 µM],x,n
COc1cccc2sc(Nc3nnc(-c4cccs4)o3)nc12,12.6µM,u,u,n,15.8µM,u
COc1ccc(C)cc1NS(=O)(=O)c1ccc2oc(=O)c3ncn(C)c3c2c1,u,n,x,n[10.9 µM],x,u
COC1=CC(=O)C(O)=C/C1=C\C=C\c1ccccc1,n,x,x,n,x,n
CC(=O)Nc1ccc2c(c1)nc1n2CCSC1,x,x,n,x,x,x
Cc1cccc(/C=C(\c2nc3ccccc3[nH]2)S(=O)(=O)c2ccccc2)c1,4.5µM,x,n,x,x,4.5µM
C=CC(=O)CC,n,n,x,32µM,x,n[1.84 µM]
CC(C)[C@H](O)C1=CCCCC1=O,n[9.22 µM],x,x,x,n[11.4 µM],n[9.22 µM]
C[C@@H]1C[C@@]2(C)Oc3ccccc3[C@H]3OC[C@]1(COC(=O)Nc1ccccc1)[C@@H](C)[C@@H]32,x,n[11.4 µM],x,x,n[11.4 µM],x
O=C(O)c1cc(-c2ccc3cc4c(cc3c2)OCO4)nc2ccccc12,1.3µM,n[11.4 µM],x,n[10.9 µM],2.5µM,1.6µM
CC(=O)O[C@@H]1[C@H]([N+]2(C)CCCCC2)C[C@@H]2[C@@H]3CC[C@@H]4C[C@@H](OC(C)=O)[C@H]([N+]5(C)CCCCC5)C[C@@]4(C)[C@H]3CC[C@]21C,n,n,n,x,n,n
O=S(=O)(NCCc1csc(-c2ccc(F)cc2)n1)c1ccc(Cl)cc1,n,u,x,n[10.9 µM],x,n
CC1=CC(=O)c2ccccc2C1=O,u,u,n,n,n,25µM
O=C1C(=O)N(Cc2ccc(Cl)c(Cl)c2)c2ccccc21,6.3µM,u,n,n,n,u
COc1ccccc1-c1cc(C(F)(F)F)nc(S(=O)(=O)CCCC(=O)Nc2ccc(F)c(Cl)c2)n1,u,u,x,n[10.9 µM],x,u
